Values without a mark were called inactive.
System: Vero E6 infected with SARS-CoV-2
Assay: inhibition of SARS-CoV-2 cytopathic effect; higher = more antiviral protection, active = above 15
Details: 48 h

Structure (SMILES)	inhibition of SARS-CoV-2 cytopathic effect (1 nM) [%]	inhibition of SARS-CoV-2 cytopathic effect (8.33 nM) [%]	inhibition of SARS-CoV-2 cytopathic effect (100 nM) [%]	inhibition of SARS-CoV-2 cytopathic effect (833.33 nM)	inhibition of SARS-CoV-2 cytopathic effect (10000 nM) [%]
[N-]=[N+]=CC(=O)CC[C@H](N)C(=O)O [6-diazo-5-oxo-L-norleucine]	0.69	0.78	0.86	0.6%	-0.69
O=C(Nc1cccc(C(F)(F)F)c1)Nc1ccc(Br)cc1-c1nnn[nH]1	1.75	3.12	2.2	3.69%	4.81
C[C@@H]1CN(Cc2ccc(F)cc2)[C@@H](C)CN1C(=O)c1cc2c(C(=O)C(=O)N(C)C)cn(C)c2cc1Cl [talmapimod]	-1.36	-0.66	-2.57	-0.03%	-1.11
CCOC(=O)Nc1ccc(NCc2ccc(F)cc2)cc1N [Retigabine]	-1.92	1.16	-1.6	-2.18%	1.01
CCOc1ccc2ccccc2c1C(=O)N[C@@H]1C(=O)N2[C@@H]1SC(C)(C)[C@@H]2C(=O)O [nafcillin]	-2.44	1.27	-1.26	-1.73%	-0.95
O=C(c1ccc(F)cc1)C1CCN(CCn2c(=S)[nH]c3ccccc3c2=O)CC1 [altanserin]	-0.65	0.82	0.34	2.37%	1
O=C1CCCN1CC#CCN1CCCC1 [oxotremorine-sesquifumarate]	0.81	2.23	4.01	3.15%	0.96
O=C(Nc1cccc(Nc2ncc(Br)c(NCCc3cnc[nH]3)n2)c1)N1CCCC1	-2.91	-2.57	-1	-2.29%	-4.48
CCCCC1C(=O)N(c2ccccc2)N(c2ccccc2)C1=O [phenylbutazone]	-0.14	0.89	0.31	0.4%	0.88
C[C@H](N)C(=O)N[C@@H](CCC(N)=O)C(=O)O [dipeptamin]	-0.51	1.67	-0.9	0.75%	0.66
CC1(C)[C@H]2CC[C@]1(C)[C@@H](O)[C@H]2O [cis-exo-camphanediol-2,3]	1.51	2.75	4.45	5.23%	0.605
Clc1ccc(C2(c3ccc(-c4cn[nH]c4)cc3)CCNCC2)cc1	1.57	-1.08	1.96	-6.2%	-7.71
N#C[C@@H]1CCCN1C(=O)CNC12CC3CC(CC(O)(C3)C1)C2 [vildagliptin]	0.17	-0.28	-0.35	-0.2%	1.3
CCCCCCCCCCCCCCCCO [1-hexadecanol]	-1.82	0.36	-0.66	-0.99%	-4.02
Cc1sc2c(c1C)C(c1ccc(Cl)cc1)=N[C@@H](CC(=O)Nc1ccc(O)cc1)c1nnc(C)n1-2	1.01	0.43	-1.47	-3.68%	-9.86
CCC1=C[C@@H]2CN3CCc4c([nH]c5ccccc45)[C@@](C(=O)OC)(C2)[C@@H]13 [catharanthine]	0.42	0.35	0.47	0.93%	2.81
CN1CCN(Cc2ccc(-c3cnc4[nH]cc(-c5ccc6[nH]ccc6c5)c4c3)cc2)CC1	1.32	1.21	3.09	21.6% (active)	-14.8
COC(=O)C1=C(C)NC(C)=C(C(=O)OC/C=C/c2ccccc2)C1c1cccc([N+](=O)[O-])c1 (stereo not given) [pranidipine]	1.87	0.47	-0.57	1.4%	8.67

Reference: the supplement of paper PMC13380429
